Source: PubChem
Shown are actives, neighbours in structure and some others; about 3.5% of the full set was active somewhere.
GPR151 ag – human GPR151 activation; Q8TDV0; PathHunter beta-arrestin GPR151 cells, luminescence; activation, % at 11.2 µM; 650,000 compounds, 1% hits; AID 1508602; in the data active = activation above about 4.9%;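 note: 0% = median of compound wells and 100% = cells with positive control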
TEAD-YAP block – TEAD-YAP interaction inhibition; HEK-TIYL cells, TEAD-Gal4/YAP UAS-luciferase luminescence; inhibition, % at 9.12 µM; 640,000 compounds, 1.4% hits; AID 1259422; in the data active = inhibition above about 32%;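 note: 0% = median of test compound wells and 100% = reference inhibitor wells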
MITF inh – blocks human microphthalmia-associated transcription factor; O75030; AlphaScreen MITF homodimerization, bead proximity signal; inhibition, % at 2.6 µM; 650,000 compounds, 0.91% hits; AID 1259374; in the data active = inhibition above about 50%;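 note: 0% = vehicle wells with protein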
Target sequence (O75030 whole entry, looked up): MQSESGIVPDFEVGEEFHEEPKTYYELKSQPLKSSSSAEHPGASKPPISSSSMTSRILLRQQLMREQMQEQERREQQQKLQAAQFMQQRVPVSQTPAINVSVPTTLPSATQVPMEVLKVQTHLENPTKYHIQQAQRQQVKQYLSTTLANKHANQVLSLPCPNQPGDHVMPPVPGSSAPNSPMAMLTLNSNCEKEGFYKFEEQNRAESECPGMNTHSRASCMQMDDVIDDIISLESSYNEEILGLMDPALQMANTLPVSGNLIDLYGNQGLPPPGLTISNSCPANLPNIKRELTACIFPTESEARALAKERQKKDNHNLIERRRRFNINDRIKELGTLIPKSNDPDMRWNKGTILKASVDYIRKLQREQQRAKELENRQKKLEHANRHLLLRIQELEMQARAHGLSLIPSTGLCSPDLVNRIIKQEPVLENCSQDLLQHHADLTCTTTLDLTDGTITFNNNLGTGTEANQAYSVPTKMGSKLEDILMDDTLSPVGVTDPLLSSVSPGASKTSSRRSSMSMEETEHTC
FBW7 activator – human FBW7 E3 ligase activation, primary screen. Q969H0. AlphaScreen FBW7–phospho-cyclin E peptide binding, activator screen. normalized activity (activation), % at 26.1 µM. 650,000 compounds, 0.13% hits; in the data active = normalized activity above about 1.9%;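 note: purified mutant Fbw7 with reduced substrate affinity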
An asterisk follows results filed as active.

SMILES	GPR151 ag	TEAD-YAP block	MITF inh	FBW7 activator
COc1c(-c2cnn(C)c2)ccc2cnc(Nc3ccc(-n4cnc(N5CCOCC5)n4)cc3)nc12	-0.7	80.8*	14.9	-0.1
O=C(Nc1ccc2oc(-c3ccc(I)cc3)nc2c1)c1ccc2c(c1)OCCO2	-0.9	-16.6	-10.2	0.0
O=C1N[C@H](Cc2ccc(O)cc2)C(=O)N2CCN(Cc3nc(-c4ccccc4)cs3)C[C@H]12	0.0	0.5	-5.5	-0.1
CC(=O)N1CCN(Cc2ccc3c(c2)CN(C(=O)CCc2ccccc2)CCO3)CC1	0.4	-9.9	-4.5	0.1
COc1cccc(/C=C2\Oc3cc(O)cc(C)c3C2=O)c1	-9.7	97.6*	14.3	0.0
NC(=O)c1ccc(-c2nc(NCc3cccnc3)c3ncn(-c4ccsc4)c3n2)cc1	-0.4	50.7*	-0.8	0.0
CNC1=C(N(Cc2ccc(Cl)c(Cl)c2)C(C)=O)C(=O)c2ccccc2C1=O	-1.6	83.4*	10.0	-0.2
COc1ccc2c(c1)C(C)=CC(C)(C)N2S(=O)(=O)c1ccc(Cl)cc1	0.6	48.0*	-1.9	-0.1
CCc1cc2c(NC(C(=O)O)C(C)C)nc(C)nc2s1 (centres undefined)	0.3	10.9	3.0	0.1
COc1ccc(CCNc2cc(C)nc(Nc3ccc(N4CCOCC4)cc3)n2)cc1	4.4	60.3*	21.8	-0.3
Cc1ccc2nc(-c3cccc(N)c3)[nH]c2c1	-7.8	60.0*	-0.4	-0.4
O=C(CNc1ccncc1)c1c[nH]c2ccccc12	1.5	82.9*	-12.4	-0.2
Cc1ccc(Sc2ccc(S(=O)(=O)N3CCOCC3)cn2)cc1C	-0.8	-1.9	8.2	-0.1
CNC(=O)c1ccc2c(c1)N=C(C)c1cc(Cl)ccc1S2	-0.3	1.8	-4.2	-0.1
CCN(CC)CCNC(=O)Cn1c(C)nc2ccccc21	1.3	-5.6	13.5	-0.2
CN(C)c1ccc(/C=C/c2sc3ccc4ccccc4c3[n+]2C)cc1	-1.0	53.1*	18.5	0.2
CC1CN(c2oc(-c3cccs3)nc2S(=O)(=O)c2ccccc2)CC(C)O1 (centres undefined)	0.5	0.8	-2.2	-0.1
O=c1c2ccccc2nc(SCc2cccc(Cl)c2)n1Cc1ccc2c(c1)OCO2	1.8	10.2	15.2	0.8
OCc1ccc(-c2cnc3ccc(NCc4ccc(F)cc4)nn23)cc1	-0.8	25.1	7.3	0.0
CC(C)c1ccc2nc(SCC(=O)N3CC(=O)Nc4ccccc43)c(C#N)cc2c1	-0.5	8.3	19.4	0.2
O=C(c1ccc2c(=O)n(Cc3ccco3)c(=S)[nH]c2c1)N1CC=C(c2ccccc2)CC1	-0.4	-12.3	-3.9	-0.2
COCC(=O)NCc1ccc(Cl)cc1	-0.1	0.3	0.5	-0.1
COc1ccc(-c2cc3nc4c(c(N5CCC(O)CC5)n3n2)CCCC4)cc1	0.8	37.8*	-3.2	0.1
COCC(C)Nc1ncnc2c1c(-c1ccccc1)cn2-c1cccc(Cl)c1 (centres undefined)	-0.2	8.3	25.1	0.3
CC1=C(C(=O)Nc2ccc(C)cn2)C(c2ccc(C)cc2)C2=C(CC(C)(C)CC2=O)N1 (centres undefined)	0.5	8.1	9.9	0.0
SMILES	GPR151 ag	TEAD-YAP block	MITF inh	FBW7 activator
CC1=C(C(=O)Nc2ccc(Br)cn2)C(c2ccsc2)C2=C(CC(C)(C)CC2=O)N1 (centres undefined)	1.2	52.0*	-0.5	0.2
OCCCNc1cc(-c2cccc(C(F)(F)F)c2)nc(-c2cccnc2)n1	1.9	11.8	6.4	0.3
CN(C)CCNC(=O)c1cccn2c(=O)c3cc4ccccc4cc3nc12	0.1	70.7*	1.7	0.0
Nc1ccc(C(=O)Nc2ccc3nc(-c4ccccc4)[nH]c3c2)cc1	2.6	-36.8	-14.7	0.0
COC(=O)C1=C(C(=O)OC)SC(=C2C(=S)C(C)(C)N(C(=O)c3ccccc3-c3ccccc3)c3cc(C)ccc32)S1	-0.8	-1.6	60.7*	0.3
CC(C)(C)c1ccc(S(=O)(=O)N/N=C/c2cccnc2)cc1	-1.0	2.2	7.2	0.0
Cc1ccc(-n2nc3ccc(NC(=S)NC(=O)c4ccccc4)cc3n2)cc1Cl	-0.3	-4.9	4.8	0.0
CC(C)CNc1ncnc2c1c(-c1ccccc1)cn2-c1cccc(Cl)c1	-1.9	-1.6	8.8	0.1
CN(C(=O)CN1CCc2ccccc21)c1c(N)n(Cc2ccccc2)c(=O)[nH]c1=O	0.2	11.6	15.6	0.1
CC(C)n1cnc2c(Nc3ccc4c(c3)OCO4)nc(Nc3nccc4ccccc34)nc21	-1.1	36.2*	5.2	0.0
CC(C)c1cc(C(=O)Nc2cccc(O)c2)no1	-4.4	80.6*	11.8	-0.2
O=[N+]([O-])c1ccc(Br)c2ccncc12	4.0	61.7*	18.6	0.3
NS(=O)(=O)c1ccc(CNc2ncnc3sc4c(c23)CCCCC4)cc1	3.5	-15.7	-6.9	-0.1
CCC(=O)N(C1=C(NC)C(=O)c2ccccc2C1=O)C(C)C	-1.6	85.0*	-10.1	-0.1
C=CCOC(=O)C1=C(C)NC(=S)NC1c1ccccc1OCC (centres undefined)	-1.3	0.7	3.2	-0.1
O=C(Nc1ccc(I)cc1)c1cccc(S(=O)(=O)N2CCOCC2)c1	1.8	8.0	11.8	-0.1
COc1cc(C2CC(=O)Nc3cc4c(cc32)OCO4)c(Br)c(OC)c1OC (centres undefined)	-0.8	51.1*	-3.1	-0.1
COc1ccc(CCNC(=O)c2csc(Nc3ccc(N4CCOCC4)cc3)n2)cc1	1.2	71.4*	14.2	0.2
O=C(Nc1ccc(S(=O)(=O)Nc2nccs2)cc1)C(Cl)Cl	1.1	3.0	4.4	-0.1
Cc1cc(=O)oc2c3c(ccc12)OC(=O)/C3=C\c1cc(Br)cc(Br)c1O	-1.1	5.0	13.6	-0.1
Cc1nc2ccccc2n1CC(O)COc1ccc(C(C)C)cc1 (centres undefined)	-0.4	48.5*	-2.6	-0.1
COc1ccc(C(=O)N2CCN(Cc3cc(OC)c(OC)c(OC)c3)CC2)cc1OC	-0.4	-2.2	32.0	-0.2
O=C(Nc1ccc(S(=O)(=O)NCCc2ccccc2)cc1)c1ccc([N+](=O)[O-])cc1	-1.0	31.9*	-15.4	0.3
O=[N+]([O-])c1ccc(Sc2n[nH]c(-c3ccncc3)n2)nc1	-0.2	5.3	5.1	-0.1
COc1cc(NC(=O)c2csc(-c3ccc(C(N)=O)cc3)n2)cc(OC)c1OC	0.9	36.4*	-2.6	-0.1
SMILES	GPR151 ag	TEAD-YAP block	MITF inh	FBW7 activator
Cc1ccccc1NC(=O)CSc1ncc(-c2ccccc2)[nH]1	-0.5	0.4	-12.8	-0.2
CC(C)(C)OC(=O)Nc1ccc(SCC(=O)O)cc1	0.9	82.7*	-6.6	0.0
COc1cc(CC(=O)OCC(=O)c2ccc(Br)cc2)cc(OC)c1OC	0.7	59.2*	1.0	0.0
Cc1cc(C(F)(F)F)nc(Sc2ccc([N+](=O)[O-])cn2)n1	-1.0	60.4*	24.4	0.1
O=C(CCl)NCCOc1ccc(Cl)cc1Cl	-0.6	41.4*	9.4	0.1
Cc1ccc(C)c(Nc2nc(NCCN(C)C)nc3nccnc23)c1	-2.5	-3.9	-11.0	2.1*
